# Hits are enriched below; roughly 18% of the tested compounds scored in any of these assays.
# TDP1 cell noCPT = qHTS for Inhibitors of human tyrosyl-DNA phosphodiesterase 1 (TDP1): qHTS in cells in absence of CPT. AID 686978, 2013. DT40 Tdp1-/- hTDP1 cells, no CPT, ATP luminescence, 48 h. Potency, µM (highest dose often 46.2 µM), without a hit: top-dose activity change, negative = growth inhibition, hits mostly inhibitors. 420,000 compounds, 15% hits; note: potency is the fitted concentration of half-maximal effect; % is set by controls: 0 for no effect and ±100 for the full control effect; nearly all actives have a fitted effect of over 55% in size
#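 Compound effects on proliferation are scored in DT40 Tdp1-/-;hTDP1 cells in the absence of CPT. ATP levels (CellTiter-Glo luminescence) are recorded after a ≥48 hr, 37 °C incubation.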
# HepG2 tox = HepG2 cytotoxicity, counter-screen for TGF-b inhibitors. HepG2 CAGA-GFP viability, ATP luminescence, 18 h. Potency, µM (titrated, usually from 46.1 µM), inactives show top-dose activity change, negative = cytotoxicity, hits mostly cytotoxic. 410,000 compounds, 0.76% hits. AID 588856; note: potency is the fitted concentration of half-maximal effect
#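 CellTiter-Glo luminescence gave cytotoxicity after 18 hours at 37 degrees C. The cells were HepG2 CAGA-GFP in 1% FBS DMEM, stimulated with 500 pg/mL TGF-beta after compound addition. %Activity was normalised to no-cell wells (complete cell-killing) and DMSO (no toxicity), and curves were fitted and classified.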
# IL-1B inflam inh = inflammasome signaling inhibition, IL-1 beta readout. THP-1 LPS/ATP IL-1B secretion, AlphaLISA, 16 h; hits give low values. activity change, % at 57.5 µM. 360,000 compounds, 4.7% hits; in the data active = activity change below about -50%; inconclusive = mostly about -30% to -49%; note: % is set by controls: 0 for no effect and ±100 for the full control effect
#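 Secreted IL-1B measured by AlphaLISA bead assay after 16 h compound exposure of THP-1 cells; compounds (final up to 57.5 uM) added 1 h before LPS (250 ng/mL) and ATP (1.25 mM) stimulation; lower signal means less secretion.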
# TDP1 block = TDP1 (human) enzyme inhibition. 350,000 compounds, 0.28% hits. Q9NUW8. recombinant TDP1, AlphaScreen DNA substrate cleavage. Potency, µM (top dose mostly 130 µM), without a hit: at the highest dose activity change, negative = inhibition, hits mostly inhibitors; note: potency is the fitted concentration of half-maximal effect; % is set by controls: 0 for no effect and ±100 for the full control effect; nearly all actives have a fitted effect of over 40% in size
# Target sequence (Q9NUW8 whole entry, looked up): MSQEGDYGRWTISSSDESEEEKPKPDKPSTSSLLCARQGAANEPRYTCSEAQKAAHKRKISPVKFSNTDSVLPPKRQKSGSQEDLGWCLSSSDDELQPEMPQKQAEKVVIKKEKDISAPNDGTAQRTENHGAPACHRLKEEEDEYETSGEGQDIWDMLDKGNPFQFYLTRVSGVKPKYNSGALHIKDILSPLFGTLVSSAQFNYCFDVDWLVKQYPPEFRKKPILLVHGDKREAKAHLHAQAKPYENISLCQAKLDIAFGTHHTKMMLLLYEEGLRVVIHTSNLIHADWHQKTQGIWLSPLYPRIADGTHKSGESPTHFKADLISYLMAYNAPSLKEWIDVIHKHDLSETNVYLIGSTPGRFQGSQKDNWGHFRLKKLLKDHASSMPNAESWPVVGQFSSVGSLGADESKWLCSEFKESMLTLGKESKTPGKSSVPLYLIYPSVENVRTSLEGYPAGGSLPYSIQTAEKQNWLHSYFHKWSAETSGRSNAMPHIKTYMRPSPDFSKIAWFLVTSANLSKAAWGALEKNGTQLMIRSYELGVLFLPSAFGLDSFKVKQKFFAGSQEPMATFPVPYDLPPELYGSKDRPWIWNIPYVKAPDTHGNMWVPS
#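 Recombinant human Tdp1 (E. coli-expressed, 1 nM final) preincubated with compounds 15 min at room temperature, then 5'-biotin/3'-phosphotyrosine-FITC DNA substrate (15 nM final) added for 5 min. AlphaScreen beads (10 ug/ml final) added 10 min; cleavage lowers signal.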
# TGFb SMAD3 inh = TGF-b pathway inhibition | HepG2 CAGA-GFP TGF-b/SMAD3 reporter, GFP fluorescence, 18 h; TGF-beta stimulated, 500 pg/mL final | Potency, µM (top dose mostly 46.1 µM), for the others: at the highest dose activity, negative = inhibition, most hits filed as inhibitors | 410,000 compounds, 1.2% hits; note: potency is the fitted concentration of half-maximal effect; % is set by controls: 0 for no effect and ±100 for the full control effect; nearly all actives have a fitted effect of over 65% in size
#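 Per well, imaged GFP fluorescence of HEPG2 CAGA-GFP cells gives the signal; cells get compound, then TGF-beta (500 pg/mL final), 18 h at 37 degrees C; %Activity versus -TGF-beta and +DMSO controls.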
# DT40 TDP1 CPT = growth inhibition of DT40 Tdp1-/-;hTDP1 cells with camptothecin (screen for TDP1 inhibitors); chicken DT40 Tdp1-/-;hTDP1 cells + 20 nM CPT, ATP luminescence, 48 h; Potency, µM (top dose mostly 46.2 µM), inactives show at the top dose activity change, negative = growth inhibition, hits mostly inhibitors; 420,000 compounds, 12% hits; AID 686979; note: potency is the fitted concentration of half-maximal effect; % is set by controls: 0 for no effect and ±100 for the full control effect; nearly all actives have a fitted effect of over 55% in size
#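 Chicken DT40 Tdp1-/- cells complemented with human TDP1, 400 cells/well, exposed to compounds plus 20 nM camptothecin for at least 48 h at 37 C; viability read as ATP content by CellTiter-Glo luminescence.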
# Active calls of the source: *; i = inactive; ? = inconclusive; . = no result given; [ ] = another dose, or the depositor's remark. Unless noted, calls come from the whole dose curve; as a rule, active = well fitted curve in the direction sought with a large enough effect; inconclusive = small, poorly fitted or top-dose-only effect, or another doubt; inactive = no such curve, though single readings can be large; an effect the other way counts as inactive or inconclusive.
SMILES,TDP1 cell noCPT,HepG2 tox,IL-1B inflam inh,TDP1 block,TGFb SMAD3 inh,DT40 TDP1 CPT
COCCc1nn2c(=O)cc(COC(=O)COc3ccccc3C)nc2s1,-16%,0%,.,5%,-2%,0%
COc1cc(OC)c2c(c1)OC(=O)CC2c1ccccc1OC (centres undefined),.,.,.,5%,.,.
COc1ccc(-c2ccc(C(c3c(C)[nH][nH]c3=O)c3c(C)[nH][nH]c3=O)o2)c([N+](=O)[O-])c1,23µM*,-43%,-74*,7%,?,?
CCNc1ncnc2c1cnn2C1CCCCO1 (centres undefined),-22%,29%,-2,.,7%,-15%
CCN(C(=O)CSc1ccccn1)C1CCCCC1,15µM*,-18%,1,0%,-6%,10µM*
Cc1ccccc1/C=C1\Sc2ccc(C(=O)N3CCN(c4ccccn4)CC3)cc2N(C)C1=O,1%,-1%,-22,7%,-27%,-1%
COc1ccccc1N(C)S(=O)(=O)c1ccc(C(=O)Nc2nnc(C)s2)cc1,-21%,-2%,-3,1%[0.505 µM],-16%,2%
C/C(=N\NC(=S)NCCc1ccccc1)c1ccc(Cl)cc1Cl,16µM*,-14%,3,3%,?,?
O=C(N1CCOCC1)N1CCN(S(=O)(=O)c2cccc([N+](=O)[O-])c2)CC1,20%,0%,11,-1%,-1%,-15%
Cc1ccccc1C(=O)Nc1ccnn1C1CCN(C(=O)C2CCOC2)CC1 (centres undefined),5%,-10%,12,3%,-29%,5%
CC(=O)N1c2ccc(S(=O)(=O)N3CCC(C(=O)Nc4cccc(C)c4)CC3)cc2CC1C (centres undefined),?,-5%,21,2%,-10%,16µM*
Cc1ccc(C(=O)N(Cc2cccnc2)Cc2cc3cc(C)ccc3n3nnnc23)cc1,?,7%,3,0%,2%,18µM*
O=c1cc(CN2CCCCCCC2)c2ccccc2o1,?,6%,57,.,-24%,?
CCCCCCCCN1C(=O)[C@H](CC(=O)NCCc2ccccc2OC)C[C@@]2(C(=O)OCC)CCC=C12,?,.,-4,.,.,?
Cn1c(=O)c2c(O)c(Cc3ccccc3)c(=O)n(C)c2n(C)c1=O,-18%,3%,-4,.,19%,-5%
CCC(C)n1c(=N)c(C(=O)NCc2ccccc2)cc2c(=O)n3cc(C)ccc3nc21 (centres undefined),16µM*,-10%,.,.,?,?
COCC(=O)OCC(=O)Nc1ccccc1-c1ccccc1,-21%,49%,4,1%,2%,1%
CCN(CC1CCCO1)C(=O)c1cc(COc2ccccc2SC)on1 (centres undefined),21µM*,0%,i,1%,14%,16µM*
Cc1cccc(C(=O)Nc2ccc(N3CCN(c4ccc(F)cc4)CC3)c(C(=O)O)c2)c1,-6%,10%,.,-14%,-1%,-14%
COc1ccc(OC)c(-n2c3c(cc(-c4nc(-c5ccc(Cl)cc5)cs4)c2=O)C(=O)CC(C)(C)C3)c1,-20%,-1%,.,-3%,-3%,-9%
Cc1cccc(NC(=O)CSc2nnnn2-c2cccnc2)c1,-16%,2%,12,2%,4%,-25%
CCCCCCNC(=O)n1cc(F)c(=O)[nH]c1=O,15µM*,.,.,9%[56.1 µM],.,11µM*
CC1=C(C(=O)N2CCOCC2)CC(CC(=O)NCc2cccs2)C(=O)N1Cc1ccccc1 (centres undefined),14%,-2%,3,.,-19%,-1%
COc1cccc(CC2(CO)CCCN(Cc3sc(N4CCCC4)nc3Cl)C2)c1 (centres undefined),?,0%,?,3%,?,?
Cc1[nH]c2ccccc2c1C(=O)c1cc(Cc2ccccc2)sc1N,16µM*,.,-51*,.,.,?
SMILES,TDP1 cell noCPT,HepG2 tox,IL-1B inflam inh,TDP1 block,TGFb SMAD3 inh,DT40 TDP1 CPT
CCOC(=O)c1c(CC(C)C)csc1NC(=O)CCl,10µM*,20µM*,-24,-5%,-10%,13µM*
Clc1ccc(C(c2nnnn2C2CCCC2)N2CCN(c3nc4ccccc4s3)CC2)cc1 (centres undefined),-21%,-6%,-5,.,-14%,-6%
CCCC(=O)NC(c1ccccc1)c1ccc2cccnc2c1O (centres undefined),1.5µM*,-25%,176,.,?,3.7µM*
Cc1ccc(Cn2cc(CN3CC(N4CCN(CCO)CC4)CS3(=O)=O)nn2)cc1 (centres undefined),0%,.,42,.,.,-22%
CC(/C=N/NC(=O)c1nnn(-c2nonc2N)c1CN1CCCCC1)=C\c1ccccc1,?,-25%,-7,1%,?,?
Cc1ccc(C)c(NC(=O)C(Cc2ccccc2)n2cccc2)c1 (centres undefined),16µM*,-4%,.,6%,4%,?
Cc1c(-c2nsc(NC(=O)c3cccs3)n2)nnn1-c1ccc(Cl)cc1,?,-4%,.,0%,-2%,?
CS(=O)(=O)c1ccc(C(O)C(CO)NC(=O)C(Cl)Cl)cc1 (centres undefined),1.6µM*,.,.,-6%[56.1 µM],.,?
COc1ccc(-c2c(C)nn3c(NC4CCCC4)cc(C)nc23)cc1OC,?,-36%,-4,.,-30%,?
COCCn1nnnc1C(c1cccs1)N1CCN(c2cc(C)ccc2C)CC1 (centres undefined),?,-10%,-53*,7%,-17%,?
Cc1cccc(C)c1NC(=S)N(CCCN1CCCCC1)Cc1ccco1,-3%,-3%,-10,3%,-3%,0%
O=C(c1cc(S(=O)(=O)N2CCOCC2)ccc1F)N(CCc1ccccc1)Cc1ccccc1,23µM*,0%,?,.,-1%,?
COc1ccc(C2c3[nH]c4ccccc4c3CCN2C(=O)CCC2CCCC2)cc1 (centres undefined),?,-21%,.,5%,?,21µM*
COc1cc(CNC(=O)c2cccc(COc3ccc(Cl)cc3)c2)cc(OC)c1,16µM*,-2%,-12,-2%,?,?
CCc1cc2c(=O)c(-c3nc4ccccc4[nH]3)coc2c(CN2CCCCC2C)c1O (centres undefined),10µM*,-17%,-28,5%,1%,?

# High-throughput results (PubChem BioAssay)
